A selection: hits, their analogues and other compounds. The true share with any hit is near 0.54%.
LDHA inh – blocks human lactate dehydrogenase A; activity change, % (values are at about 110 or 230 µM); 0.15% of 480,000 active; AID 1347041; purified LDHA, NADH/diaphorase-resazurin fluorescence; stronger effect = lower value; in the data active = activity change below about -30%; inconclusive = mostly about -25% to -30%;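 also: plate controls were DMSO wells for no effect and wells without enzyme for full effect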
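Human LDH5 at 2 nM final in Tris HCl pH 7.4 with 0.06 mM NADH and 0.2 mM pyruvate, reacted 5 minutes at room temperature. Remaining NADH coupled via diaphorase/resazurin; resorufin fluorescence read at 0 and 20 minutes, normalized to enzyme-free and DMSO wells.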
Menin MLL FP TR – displaces Texas Red mutant MLL peptide from human menin; O00255; Menin + Texas Red MLL mutant peptide, fluorescence polarization; Potency, µM (top dose mostly 61.6 µM), for inactives: at the top dose FP activity change, negative = inhibition, hits mostly inhibitors; 0.23% of 270,000 active; AID 1768; active = well fitted inhibition curve with a large enough effect in the polarisation, with a control signal flat, not every such curve was filed as active; inconclusive = small, poorly fitted or top-dose-only effect, or effect the other way, or a change in a side signal; inactive = no such curve, though single readings can be large or run the other way; the % refers to the polarisation; also: potency is read from the fitted curve at half-maximal effect; % of control where 0% means no effect
MLL CXXC-DNA inh – MLL CXXC-DNA interaction inhibition | MLL-CXXC / FITC-HOXA9 DNA fluorescence polarization | Potency, µM (series often up to 115 µM), inactives show at the highest dose activity change, negative = inhibition, most hits filed as inhibitors | 0.037% of 290,000 active | AID 2662; active = well fitted inhibition curve with a large enough effect in the polarisation, with a control signal flat, not every such curve was filed as active; inconclusive = small, poorly fitted or top-dose-only effect, or effect the other way, or a change in a side signal; inactive = no such curve, though single readings can be large or run the other way; the % refers to the polarisation; also: potency is read from the fitted curve at half-maximal effect
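Purified MLL-CXXC (added from a 7 uM solution) was preincubated 5 min at ambient with pinned compounds in 50 mM Tris-HCl pH 7.5, 50 mM NaCl, 1 mM DTT, 0.05% BSA. Fluorescein-labeled HOX-A9 DNA (50 nM solution) followed, 30 min, then polarization read.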
Akt phos inh – Akt phosphorylation inhibition; 0.32% of 360,000 active; Neuro2A IGF-stimulated pAkt S473 HTRF, 20 min; stronger effect = lower value; activity change, % for hits at 50 µM; in the data active = activity change below about -80%; inconclusive = mostly about -51% to -80%; also: % is scaled to controls: 0 for no effect and ±100 for the full control effect
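Single-point screen (50 µM final compound) in Neuro2A cells stimulated 20 min with 6 nM IGF at 37 deg C. After lysis, Ser473-phosphorylated Akt read by HTRF (ex 330 nm, em 615/665 nm) as the 665/615 ratio.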
Menin-MLL FL inh – menin-MLL binding inhibition, fluorescein peptide; Fluorescence polarization, fluorescein-MLL peptide displacement from menin; FP activity change, % at 61.4 µM; 290,000 tested, under 10 active; active = well fitted curve in the direction sought with a large enough effect in the polarisation, not every such curve was filed as active; inconclusive = small, poorly fitted or top-dose-only effect, or effect the other way, or a change in a side signal; inactive = no such curve, though single readings can be large or run the other way; the % refers to the polarisation; also: % of control where 0% means no effect
mIDH1 inhibitor – human IDH1 R132H inhibition | IDH1-R132H enzyme, NADPH consumption, diaphorase/resazurin fluorescence | Potency, µM (top dose mostly 76.6 µM), without a hit: at the highest dose activity change, negative = inhibition, hits mostly inhibitors | 0.093% of 390,000 active; also: potency is read from the fitted curve at half-maximal effect; % is scaled to controls: 0 for no effect and ±100 for the full control effect; nearly all actives have a fitted effect of over 65% in size
Target sequence (O75874 whole entry R132H, stated change not applied): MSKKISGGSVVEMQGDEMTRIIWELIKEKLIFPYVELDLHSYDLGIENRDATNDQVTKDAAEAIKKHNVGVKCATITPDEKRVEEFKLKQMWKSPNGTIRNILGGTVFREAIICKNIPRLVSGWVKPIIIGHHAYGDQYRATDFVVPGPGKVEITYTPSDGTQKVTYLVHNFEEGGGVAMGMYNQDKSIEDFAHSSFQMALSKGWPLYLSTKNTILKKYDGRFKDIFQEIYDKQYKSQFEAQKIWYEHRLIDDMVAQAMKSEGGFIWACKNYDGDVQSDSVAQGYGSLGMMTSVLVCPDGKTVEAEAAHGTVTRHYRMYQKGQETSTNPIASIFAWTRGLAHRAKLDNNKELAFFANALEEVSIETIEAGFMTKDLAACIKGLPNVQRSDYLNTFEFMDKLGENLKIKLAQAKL
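IDH1-R132H (0.5 ug/mL) preincubated 30 min with compound, then NADPH (0.016 mM) and alpha-KG (2 mM) added; 80 min at RT, pH 7.5. Remaining NADPH coupled via diaphorase/resazurin to fluorescence (540/590 nm); concentration-response curves normalized to no-enzyme control.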
MLL CXXC FP-Fl – MLL CXXC-DNA interaction inhibition, fluorescein FP. 70% of 200 active. AID 624160. shares compounds with MLL CXXC-DNA inh. MLL CXXC-DNA binding, fluorescein FP. Potency, µM (doses to about 345 µM), inactives show at the top dose activity change, negative = inhibition, hits mostly inhibitors; also: potency is read from the fitted curve at half-maximal effect; nearly all actives have a fitted effect of over 80% in size
MLL CXXC FP-TR – inhibitors of human MLL CXXC domain-DNA interaction, Texas Red format; Potency, µM (doses to about 345 µM), inactives show at the top dose activity change, negative = inhibition, actives largely listed as inhibitors; shares compounds with MLL CXXC-DNA inh; MLL CXXC-DNA binding, Texas Red fluorescence polarization; AID 624161; 40% of 200 active; also: potency is read from the fitted curve at half-maximal effect; % is scaled to controls: 0 for no effect and ±100 for the full control effect; nearly all actives have a fitted effect of over 75% in size
MLL CXXC TRF – disrupts human MLL CXXC domain binding to DNA by HTRF; shares compounds with MLL CXXC-DNA inh; MLL CXXC-DNA binding, HTRF, biochemical; Potency, µM (highest dose often 172 µM), for the others: at the highest dose activity change, negative = inhibition, usual class: inhibitors; 30% of 210 active; AID 624162; also: % is scaled to controls: 0 for no effect and ±100 for the full control effect; nearly all actives have a fitted effect of over 80% in size
* = called active by the depositor; i = inactive; ? = inconclusive; . = no result given; ! = not confirmed by another sample. Unless noted, calls follow the shape of the dose curve; as a rule, active = well fitted inhibition curve with a large enough effect; inconclusive = small, poorly fitted or top-dose-only effect; inactive = no such curve, though single readings can be large or run the other way.

SMILES	LDHA inh	Menin MLL FP TR	MLL CXXC-DNA inh	Akt phos inh	Menin-MLL FL inh	mIDH1 inhibitor	MLL CXXC FP-Fl	MLL CXXC FP-TR	MLL CXXC TRF
O=C(NC1CCCCC1)C(c1ccco1)N(C(=O)c1csnn1)c1ccccc1 (configuration not stated)	-3	-2%	-4%	i	2	-4%	.	.	.
CCc1ccc(NC(=O)c2ccc3c(c2)NC(=O)CS3)cc1	0	.	.	.	.	.	.	.	.
CCn1c(CSc2ncn[nH]2)nc2cc(C(=O)O)ccc21	0	.	?	i	5	0%	62%	126µM*	3%
N#CC1=C(N)OC2=C(C(=O)CCC2)C1C1C=CCCC1 (configuration not stated)	-4	11%	2%	-110%*	5	0%	.	.	.
CCc1cccc(NC(=O)CSC2=NS(=O)(=O)c3ccccc32)c1	2	-11%	32µM*	i	3	-7%	89µM*	113µM*	15µM*
CC(NC(=O)c1cc(-c2ccccc2)n[nH]1)c1ccc(S(C)(=O)=O)cc1 (configuration not stated)	-22	.	.	.	.	.	.	.	.
COc1ccc(NC(=O)c2c(NC(=O)CCC(=O)O)sc3c2CCC(C(C)(C)C)C3)cc1 (configuration not stated)	-30*	.	.	.	.	.	.	.	.
O=C1C2C(c3ccccc3)CC=CC2[C@H](c2ccc(C(F)(F)F)cc2)N1Cc1ccccc1 (some centres not stated)	2	.	?	i	-1	10%	22µM*	36%	195%
NS(=O)(=O)c1ccc(NC(=O)c2c(Cl)cccc2Cl)cc1	-11	3%	?	i	4	4%	?	?	-7%
Clc1ccccc1-c1csc(-c2ccccc2)n1	-3	.	.	.	.	.	.	.	.
Fc1ccccc1N=C1NN=C(c2ccccc2)CS1	0	?	4%	i	3	-26%	.	.	.
O=C(c1cc2ccccc2oc1=O)N1CCN(C23CC4CC(CC(C4)C2)C3)CC1	8	.	.	.	.	.	.	.	.
CCOC(=O)C(C(=O)OCC)c1cc(Br)c2noc3c2c1C(=O)c1ccccc1-3	23	?	32µM*	i	?	16%	10µM*	40µM*	?
Cc1ccc(Sc2ccc(/C=C3/C(=O)NN(c4ccccc4)C3=O)o2)cc1	2	.	?	i	18	0%	8µM*	33%	-1%
COC(=O)CSc1nnc(-c2ccc(NS(=O)(=O)c3ccccc3)cc2)o1	-7	-8%	-10%	-111%*	-1	3%	.	.	.
C=Cc1c(C)c2cc3[nH]c(cc4nc(cc5nc(cc1[nH]2)C(C)=C5CCC(=O)O)C(CCC(=O)O)=C4C)c(C)c3C=C	-5	?	20µM*!	i	-2	?	?	45µM*	39µM*
Nc1c(N=Nc2ccc(-c3ccc(N=Nc4cc(S(=O)(=O)O)c5ccccc5c4N)cc3)cc2)cc(S(=O)(=O)O)c2ccccc12	.	?	35µM*	.	?	.	22µM*	25µM*	9.7µM*
Cc1[nH]c2ccccc2c1N=Nc1cc(C(=O)O)cc(C(=O)O)c1	-34*	?	-4%	i	2	8%	.	.	.
CCSc1nnc(NC(=O)c2nc(S(=O)(=O)Cc3ccc(F)cc3)ncc2Cl)s1	2	.	?	i	.	9%	22µM*	100µM*	9.7µM*
CN1CCCc2cc3c(C(F)(F)F)cc(=O)oc3nc21	7	-2%	28µM*	i	?	13%	45µM*	-16%	22%
COc1ccccc1NC(=S)NC(C)=O	-5	-1%	?	i	-4	3%	.	.	36%
O=C(O)CCN1C(=O)/C(=C\c2ccc(-c3nc4ccccc4s3)o2)SC1=S	-1	28%	?	i	?	2%	71µM*	50µM*	24µM*
O=C(CSc1nnc(CNC(=O)c2c(F)cccc2Cl)o1)NCc1ccc2c(c1)OCO2	-6	9%	4%	-107%*	0	-8%	.	.	.
COc1ccc(C(C(=O)NC2CCCCC2)N(C(=O)c2ccco2)c2ccccc2OC)cc1 (configuration not stated)	-10	?	-8%	i	2	0%	.	.	.
CC(=O)N1CCC(N(CCCN2CCC(C)CC2)C(=O)Nc2ccccc2C)CC1	10	.	.	.	.	.	.	.	.
SMILES	LDHA inh	Menin MLL FP TR	MLL CXXC-DNA inh	Akt phos inh	Menin-MLL FL inh	mIDH1 inhibitor	MLL CXXC FP-Fl	MLL CXXC FP-TR	MLL CXXC TRF
CCc1ccc(NC(=O)CS(=O)CC(=O)Nc2ccc(-n3cnnn3)c(C)c2)cc1 (configuration not stated)	-32*	8%	-3%	i	-3	-10%	.	.	.
COc1cc(C)cc2oc(=O)c(CC(=O)NCc3ccco3)c(C)c12	1	.	.	.	.	.	.	.	.
CC(C)Cn1c(SCC(=O)NCc2ccco2)nnc1-c1ccncc1	3	5%	?	i	0	2%	1.6µM*	-5%	0%
Cc1cc(C(=O)CSc2nnc(COc3ccccc3)n2CCC(C)C)c(C)n1Cc1ccc(F)cc1	10	.	.	.	.	.	.	.	.
Cc1oc(/N=C/c2ccccc2)c(C#N)c1C	1	2%	5%	i	7	2%	.	.	.
O=c1ccc2[n+]([O-])c3ccc(O)cc3oc-2c1	-14	.	35µM*	i	?	?	?	2.2µM*	?
CCCn1c(NC(=O)c2ccc(F)cc2)nc2ccccc21	-4	0%	-3%	i	4	11%	.	.	.
Cc1cccc(-c2cc(C(=O)Nc3cc(C)n(C)n3)c3ccccc3n2)c1	3	.	.	.	.	.	.	.	.
